Results reported in PubChem BioAssay AID651820 (National Center for Advancing Translational Sciences (NCATS), 2012).
Out of some 340,000 compounds screened, about 12,000 (3.5%) were called active. Another 18% or so got no clear call; they are omitted. Many of the other results were omitted from the sample, so actives are more common in it than they were. Values without a mark were called inactive. Calls come from the whole dose curve; as a rule, active = well fitted inhibition curve with a large enough effect; inconclusive = small, poorly fitted or top-dose-only effect, or another doubt; inactive = no such curve, though single readings can be large or run the other way.

experiment: qHTS Assay for Inhibitors of Hepatitis C Virus (HCV); conditions: Huh7.5.1 HCVcc-Cre infection, luciferase reporter, 44 h; series mostly up to 41.8 µM; activity change, negative = inhibition: at the top concentration
In short: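 Cells (1,000/well) were plated 4 h before compound, then infected with HCVcc-Cre virus (~0.5 moi). After 44 h further culture, infection was read as luciferase luminescence following a 15 min substrate incubation at room temperature.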
% is set by controls: 0 for no effect and ±100 for the full control effect; potency is the fitted concentration of half-maximal effect.

SMILES	activity change, negative = inhibition	Potency
N#Cc1ccc(C2=CC(=O)C[C@H](c3ccc(Cl)cc3)C2)cc1	16.4%	
Cc1ccc(Br)c(NS(=O)(=O)c2cccc(C(=O)N3CCNC(=O)C3)c2)c1	21%	
CCCSc1nc(NCc2ccco2)c2c3c(sc2n1)COC(C)(CC)C3 (stereo not given)	-20.9%	
O=[N+]([O-])c1ccc(N=NNc2ccc([N+](=O)[O-])cc2)cc1	1.27%	
Cc1occc1-c1nnc(SCC(=O)NC2(C#N)CCCC2)n1C	12%	
CC(C)(CNC(=O)c1ccc(Cl)c(S(=O)(=O)N2CCc3ccccc3C2)c1)N1CCOCC1		7.08 µM (active)
CC(C)CN(C(=O)COC(=O)c1ccc(Cl)c(N)c1)c1c(N)n(Cc2ccccc2)c(=O)[nH]c1=O	-7.76%	
O=C(CN1C(=O)C2C3CCC(C3)C2C1=O)Oc1ccc2ccccc2c1 (stereo not given)	16.3%	
Cc1c(Cc2ccccc2)c(=O)oc2cc(OCC(N)=O)ccc12	-5.76%	
O=C(c1ccc(N2CCOCC2)c([N+](=O)[O-])c1)N1CCN(c2ccccc2F)CC1	10.7%	
O=C(Nc1ccon1)c1cccc(Cl)c1	22.2%	
CCOC(=O)[C@H]1[C@H]2COc3cc(OC)ccc3[C@@H]2N2C(=O)CN(Cc3ccc(Cl)cc3)C(=O)[C@@]12C	1.97%	
Cc1cccc(C(=O)OCC(=O)NC(C)C2CC3CCC2C3)c1O (stereo not given)	-4.42%	
CCOc1ccc(-c2c(C)n([O-])c3c([n+]2=O)CCCC3)cc1	3.27%	
NC(CSC1(c2ccccc2)c2ccccc2-c2ccccc21)C(=O)O (stereo not given)	7.2%	
CC(C)(C)c1ccc(OC2=CS(=O)(=O)c3ccccc32)cc1	-5.07%	
c1ccc2c(c1)OC1OC2Oc2ccccc21	30.9%	
COc1ccc(-c2ccc3c(c2)C2CC3CCN2CCC#N)cc1 (stereo not given)	-2.86% [at 8.37 µM]	
CCOC(=O)c1c(-c2ccccc2)oc2ccc(OC(=O)N(C)C)cc12		10 µM (active)
OC(COc1ccc(F)cc1Cl)CN1CCc2ccccc2C1 (stereo not given)	9.89%	
COc1cc(CN2CCC(C(N)=O)CC2)ccc1OCc1ccccc1	-7.93%	
Cc1ccccc1NC(=S)NNC(=O)c1cccc(Br)c1	20.4%	

SMILES	activity change, negative = inhibition	Potency
Cc1cc([N+](=O)[O-])c(=O)[nH]c1C	20.7%	
COc1ccc(C(=O)Nc2ccc(N3CCC(C)CC3)cc2)cc1Br	-25.7%	
Cc1cccc(-n2ncc(C#N)c2-n2cccc2)c1	-13.2%	
NCCN1CCN2C(=O)CN(C(=O)c3ccccc3)CC12 (stereo not given)	-0.729%	
O=C(c1cc2nc(-c3ccccc3)cc(-c3ccccc3)n2n1)N1CCC2(CC1)OCCO2		10 µM (active)
COc1ccc(NS(=O)(=O)c2cc(NC(=O)COc3ccccc3F)ccc2OC)cc1		11.2 µM (active)
COc1ccccc1-n1cnc2cc(NS(=O)(=O)c3ccccc3)ccc21		22.4 µM (active)
O=C(CCl)N(Cc1cccc([N+](=O)[O-])c1)c1cccc(Cl)c1		3.98 µM (active)
Cn1c(Cc2cccc3ccccc23)nnc1SCC(=O)N1CCN(c2cccc(Cl)c2)CC1		3.98 µM (active)
CCOc1ccc(/C=C(/C#N)c2nnc(N3CCOCC3)n2-c2ccccc2)cc1OC	2.12%	
O=C(c1ccc(Cl)c(S(=O)(=O)N2CCCCCC2)c1)N1CCN(c2ccc(O)cc2)CC1	-27%	
CCCCn1c(N)c(N(CC(C)C)C(=O)CSc2ccc([N+](=O)[O-])cc2)c(=O)[nH]c1=O	0.648%	
COc1cccc(C(=O)Nc2ccc(N3CCCC3)cc2)c1		11.2 µM (active)
COc1cc(/C=C/C2=CC(C)(C)NC(=S)N2)cc(OC)c1OC	0.519%	
COc1cc(CN2CCC(n3nccc3NC(=O)CCCc3ccccc3)CC2)ccc1O	-21%	
CSc1ccccc1NC(=O)COC(=O)CCCOc1ccc(C)cc1	26%	
Cc1cc(OCCCCOc2ccc(C#N)cc2)ccc1[N+](=O)[O-]		8.91 µM (active)
CC(=O)c1c(C)[nH]c(C(=O)N2CCN(S(=O)(=O)c3ccc(F)c(F)c3)CC2)c1C	19.1%	
COc1cccc(NC(=O)CSc2nccn(-c3ccc4c(c3)OCCO4)c2=O)c1	-25.2%	
COc1cc2c3c(c1)/C(=C1/SC(=S)NC1=O)C(=O)N3C(C)(C)C=C2C		25.1 µM (active)
CC(=O)Nc1ccc(S(=O)(=O)Oc2ccc(Br)cc2C(=S)N2CCOCC2)cc1	-17.6%	
Cc1cc(C(=O)NNC(=O)c2ccccc2O)c(C)o1	-18.6%	

SMILES	activity change, negative = inhibition	Potency
CCN1CCc2c(C#N)c(NCc3ccccc3)nc(NCCO)c2C1	-15.5%	
COc1ccc(S(=O)(=O)NC(C)C)cc1C(=O)NC1CCCCC1	6.33%	
O=C(NCc1ccncc1)C1CCCN(S(=O)(=O)c2ccc(Br)cc2)C1 (stereo not given)	1.08%	
CCOc1ccc(Br)cc1S(=O)(=O)Nc1ccc(S(=O)(=O)Nc2cc(C)on2)cc1	4.99%	
COc1ccccc1-n1c(SCC(=O)O)nc2sc3c(c2c1=O)CCC3	9.4%	
O=C1NCC(c2ccccc2)(c2ccccc2)C(=O)N1	38.7%	
COc1ccc(CCC(=O)c2ccc(OC)cc2)cc1	3.1%	
CCCCn1c(N)c(N(CC(C)C)C(=O)c2cnc(C)cn2)c(=O)[nH]c1=O	31.4%	
O=C(COC(=O)c1ccccc1Cl)NC1CCCCCCC1	6.04%	
COc1ccc(OC)c(C(c2nnnn2C(C)(C)C)N2CCc3ccccc3C2)c1 (stereo not given)		7.94 µM (active)
CC(C)N(Cc1ccccc1)C(=O)COC(=O)c1ccccc1SCC(=O)N1CCCC1	-26.1%	
COCCNc1nc(-n2nc(C)cc2C)nc2sc3c(c12)CCCC3		10 µM (active)
CCOc1ccc(-n2c(O)c(/C=N/Nc3nnc(C)c(=O)[nH]3)c3ccccc3c2=O)cc1	13.9%	
CC1CCCCC12NC(=O)N(CC(=O)OCc1c(F)cccc1Cl)C2=O (stereo not given)	12.2%	
CC1CCN(C(=O)COC(=O)c2cc(S(=O)(=O)N3CCOCC3)ccc2Cl)CC1	9.19%	
O=C(CN1C(=O)NC(Cc2c[nH]c3ccccc23)C1=O)Nc1ccccc1C(F)(F)F (stereo not given)	10.9%	
CC1(C)Cc2c(cnn2-c2cccc(F)c2)C(NC(=O)c2cc[n+]([O-])cc2)C1 (stereo not given)	23.5%	
CCC[C@H]1CCCC/C=C\CCCC(=O)OCCN1C(=O)OC(C)(C)C	0.716%	
CC(=O)Nc1ccc(-c2csc(NC(=O)Nc3ccccc3)n2)cc1		10 µM (active)
COc1ccc(-c2cc(C(=O)Nc3ccccc3O)c3ccccc3n2)cc1	-29%	
CCOc1ccc(-c2nc(N)ncc2-c2ccccc2OC)c(O)c1	-9.58%	
